Menin MLL FP FL – inhibitors of human menin-MLL interaction, wild-type MLL peptide; FP activity change, % at 61.4 µM; 290,000 tested, under 10 active; Fluorescence polarization, fluorescein-MLL peptide displacement from menin; active = well fitted curve in the direction sought with a large enough effect in the polarisation, not every such curve was filed as active; inconclusive = small, poorly fitted or top-dose-only effect, or effect the other way, or a change in a side signal; inactive = no such curve, though single readings can be large or run the other way; the % refers to the polarisation; note: % of control where 0% means no effect
LMNA splice mod – LMNA splicing modulation; HeLa LMNA splicing GFP/RFP minigene ratio, 48 h; Potency, µM (doses to about 46.1 µM), inactives show at the highest dose ratio change, negative = inhibition, usual class: inhibitors; 200,000 tested, 0.01% active; AID 1487; active = well fitted inhibition curve with a large enough effect in the signal ratio, with a control signal flat, not every such curve was filed as active; inconclusive = small, poorly fitted or top-dose-only effect, or effect the other way, or a change in a side signal; the % refers to the signal ratio; note: potency is the fitted concentration of half-maximal effect; % is set by controls: 0 for no effect and ±100 for the full control effect
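S3 HeLa stable clones carrying a lamin A-EGFP splicing minigene plus DsRed2 were seeded at 600 cells/well in Opti-MEM with 2% FBS, pin-dosed and incubated 48 h at 37°C. Acumen cytometry (488 nm) gave the GFP/RFP total-intensity ratio.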
MLL CXXC-DNA inh – MLL CXXC-DNA interaction inhibition | AID 2662 | MLL-CXXC / FITC-HOXA9 DNA fluorescence polarization | 290,000 tested, 0.037% active | Q03164 | Potency, µM (top dose mostly 115 µM), for the others: at the top dose activity change, negative = inhibition, usual class: inhibitors; active = well fitted inhibition curve with a large enough effect in the polarisation, with a control signal flat, not every such curve was filed as active; inconclusive = small, poorly fitted or top-dose-only effect, or effect the other way, or a change in a side signal; inactive = no such curve, though single readings can be large or run the other way; the % refers to the polarisation; note: potency is the fitted concentration of half-maximal effect
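Fluorescence polarization: 7 uM MLL-CXXC (stock) preincubated 5 min with compounds, then 50 nM fluorescein-HOX-A9 DNA (stock) added; 30 min ambient. Buffer 50 mM Tris-HCl pH 7.5, 50 mM NaCl, 1 mM DTT, 0.05% BSA.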
Menin MLL FP TR – inhibitors of human menin-MLL interaction, mutant MLL peptide; O00255; Menin + Texas Red MLL mutant peptide, fluorescence polarization; Potency, µM (doses to about 61.6 µM), inactives show at the highest dose FP activity change, negative = inhibition, most hits filed as inhibitors; 270,000 tested, 0.23% active; active = well fitted inhibition curve with a large enough effect in the polarisation, with a control signal flat, not every such curve was filed as active; inconclusive = small, poorly fitted or top-dose-only effect, or effect the other way, or a change in a side signal; inactive = no such curve, though single readings can be large or run the other way; the % refers to the polarisation; note: potency is the fitted concentration of half-maximal effect; % of control where 0% means no effect
Target sequence (O00255 whole entry, looked up): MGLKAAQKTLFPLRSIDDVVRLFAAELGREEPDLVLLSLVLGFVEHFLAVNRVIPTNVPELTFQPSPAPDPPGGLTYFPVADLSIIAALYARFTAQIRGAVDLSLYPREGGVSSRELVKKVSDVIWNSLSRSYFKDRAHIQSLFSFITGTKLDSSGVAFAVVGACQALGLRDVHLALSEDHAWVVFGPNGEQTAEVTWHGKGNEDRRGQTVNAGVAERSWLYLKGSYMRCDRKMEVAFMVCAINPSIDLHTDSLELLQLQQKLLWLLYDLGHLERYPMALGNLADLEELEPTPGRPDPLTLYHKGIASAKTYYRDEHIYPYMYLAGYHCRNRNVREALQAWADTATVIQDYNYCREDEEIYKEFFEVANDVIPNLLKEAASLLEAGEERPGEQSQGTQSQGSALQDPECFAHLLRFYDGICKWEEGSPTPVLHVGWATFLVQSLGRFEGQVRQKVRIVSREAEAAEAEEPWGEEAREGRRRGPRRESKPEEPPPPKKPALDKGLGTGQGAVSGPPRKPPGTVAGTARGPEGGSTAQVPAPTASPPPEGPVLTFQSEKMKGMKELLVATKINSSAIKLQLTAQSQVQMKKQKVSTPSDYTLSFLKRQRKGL
Active calls of the source: *; ? = inconclusive; nt = no result given; [ ] = dose if it differs, or a comment. The entries come from a sample that favours hits as a whole.

SMILES	Menin MLL FP FL	LMNA splice mod	MLL CXXC-DNA inh	Menin MLL FP TR
O=C(CSc1nnc2c3ccccc3c3ccccc3c2n1)Nc1ccccc1	2	4%	5%	13µM*
CCCCCCCCCCCCCCCC[N+](C)(C)Cc1ccccc1	-9	nt	?	?
CN1CCc2c(sc(N)c2C(=O)O)C1	-22	0%[46 µM]	1%	-8%
CCOC(=O)/C(C#N)=C/C=C1\C=Cc2ccccc2N1CC	?	nt	177%	25µM*
Cc1cnc(CNc2ncnc3ccc(-c4c(C)noc4C)cc23)cn1	-6	7.1µM*	nt	3%
C[C@]12C[C@@](C)(C=C1/C=C/c1ccc(F)cc1)C(=O)C[C@H]2c1ccc(F)cc1	-1	nt	nt	19%
CSCC[C@H](NC(=O)[C@@H](NC(=O)[C@H](CCC(=O)O)NC(=O)[C@H](CCSC)NC(=O)[C@H](CC(N)=O)NC(=O)[C@H](CCC(=O)O)NC(=O)[C@H](CC(N)=O)NC(=O)[C@H](CO)NC(=O)[C@H](C)N)[C@@H](C)O)C(=O)O	-2	nt	nt	14%
O=S(=O)(Nc1cc(O)cc2cccnc12)c1ccc(Br)s1	0	nt	nt	?
CC(C)C(C(=O)O)N1C(=O)/C(=C/c2ccc(Br)cc2)SC1=S (stereo not given)	0	nt	nt	?
CC[C@H](C)[C@H](NC(=O)[C@H](Cc1ccc(O)cc1)NC(=O)[C@H](Cc1cnc[nH]1)NC(=O)[C@H](CCCNC(=N)N)NC(=O)[C@H](CC(C)C)NC(=O)[C@H](C)NC(=O)[C@H](CO)NC(=O)[C@H](Cc1ccc(O)cc1)NC(=O)[C@H](Cc1ccc(O)cc1)NC(=O)[C@H](CCCNC(=N)N)NC(=O)[C@H](C)NC(=O)[C@H](CCSC)NC(=O)[C@H](CC(=O)O)NC(=O)[C@H](CCC(=O)O)NC(=O)[C@H](C)NC(=O)[C@@H]1CCCN1)C(=O)N[C@@H](CC(N)=O)C(=O)N[C@@H](CC(C)C)C(=O)N[C@H](C(=O)N[C@H](C(=O)N[C@@H](CCCNC(=N)N)C(=O)N[C@@H](CCC(N)=O)C(=O)N[C@@H](CCCNC(=N)N)C(=O)N[C@@H](Cc1ccc(O)cc1)C(N)=O)[C@@H](C)O)[C@@H](C)CC	1	nt	nt	1%
CCN(CC)c1ccc(N=C2C(=O)Nc3ccccc32)cc1	0	nt	-2%	22µM*
COc1ccc(-c2cc(=O)c3cc(F)ccc3[nH]2)cc1	?	-2%	-3%	?
Cc1cccc(CNc2ncnc3ccc(-c4c(C)noc4C)cc23)c1	1	?	nt	-4%
COc1cc(/C=N/NS(=O)(=O)c2ccc(C)c([N+](=O)[O-])c2)ccc1O	0	-4%[46 µM]	1%	15%
COc1ccc(-c2cc(=O)c3ccc(F)cc3[nH]2)cc1	-5[94.6 µM]	nt	nt	50µM*
O=C(c1ccc(Cl)c(Cl)c1)c1cnc(Nc2ccccc2)s1	2	9%	7%	22µM*
O=c1n(Cc2cc3c(cc2Cl)OCO3)c(=O)n2n1CC[C@H]1/C(=N\OC[C@@H](O)COCc3ccco3)[C@H]3O[C@@H]3[C@@H](O)[C@@H]12	-3[11.7 µM]	nt	nt	5%[11.7 µM]
O=C(N/N=C/c1ccncc1)c1ccccn1	-14	nt	-9%	100µM*
CCOC(=O)C(CS)NCCN[C@@H](CS)C(=O)OCC (stereo not given in full)	-4	nt	1%	-2%
O=C(Nc1nc(-c2ccccc2)cs1)C1c2ccccc2Oc2ccccc21	3	9%	11%	18µM*
CCOc1cc(N2CCOCC2)c(OCC)cc1NC(C)C(=O)N1CCN(CC)CC1 (stereo not given)	0	?	17%	32µM*
N=c1c2c(-c3ccccc3)c(-c3ccccc3)n(Cc3ccccc3)c2ncn1CCCn1ccnc1	-2	?	83%	22µM*
Cc1ccc(Nc2c(-c3ccccn3)nc3cc(C)ccn23)cc1	-4	nt	?	-29%
COc1ccc(C(=O)Nc2cc(C(C)=O)c(C)oc2=O)cc1	2	nt	8%	3%
Cc1cc(F)ccc1S(=O)(=O)Nc1ccccc1C(=O)Nc1ccccc1-c1nc2ccccc2[nH]1	14	?	6%	14µM*
SMILES	Menin MLL FP FL	LMNA splice mod	MLL CXXC-DNA inh	Menin MLL FP TR
CC(C)OP(=O)(c1ccc(N(C)C)cc1)C(O)c1ccc(N(C)C)cc1 (stereo not given)	2	nt	15%	10µM*
COc1ccccc1NC(C)=O	-3	3%	-1%	6%
O=C1CCCC/C1=C\Nc1ccc(O)cc1	1	-26%	4%	32µM*
COc1cc2c(cc1OC)CN(C(=O)/C=C/c1cc(OC)c(OC)c(OC)c1)CC2	0	nt	?	10µM*
COC(=O)c1cc(NC(=O)c2ccccc2)c(=O)oc1/C=C/Nc1ccc(Oc2ccccc2)cc1	?	nt	?	10µM*
N#Cc1c(N)nc2c3c(sc(=N)c2c1N)NC(=O)CC3c1ccccc1 (stereo not given)	9	-14%	17%	22µM*
CC1CCC(C(C)C)C(P(=O)(c2ccccc2)c2ccccc2)C1 (stereo not given)	0	nt	nt	7%
CC(C)CC(CSc1ccc(Br)cc1)N1CCN(C)CCC1=O (stereo not given)	4	nt	nt	-23%
c1ccc(CCNc2ccnc3cc4ccccc4cc23)cc1	-21	?	?	22µM*
Cc1ccccc1NC(=O)CCC(=O)OCC(=O)c1ccc(-c2ccccc2)cc1	-1	6%	-16%	35µM*
CN1c2cc3c(cc2N=C(c2ccc(C(=O)O)cc2)c2ccccc21)C(C)(C)CCC3(C)C	1	nt	nt	?
COc1ccc(-c2cc(=O)c3c(O)cc(O[C@H]4OC(COC5OC(C)C(O)C(O)[C@H]5O)C(O)C(O)C4O)cc3o2)cc1O (stereo not given in full)	1	nt	12%	25µM*
CC1(C)CC(=O)c2sc(NC(=O)CCS(=O)(=O)c3ccccc3)nc2C1	6	4.5µM*	2%	26%
CCOCCn1ccc2c(OCC(=O)NCc3ccc(F)cc3)cccc2c1=O	nt	7%[46 µM]	nt	nt
Cc1ccc(S(=O)(=O)/N=C2\C=C(Nc3cccc(C(=O)O)c3)C(=O)c3ccccc32)cc1	-13	nt	?	?
CCOc1ccc(/C=C/C2=Cc3c(sc(NC(=O)CSc4n[nH]c(N)n4)c3C#N)C(C)(C)C2)cc1	?	?	-23%	7.9µM*
CN(C)c1ccc(/C=C2\C(=O)Nc3ccccc32)cc1	32	28µM*	0%	?
CCC(CNc1cc(OC)cc2cccnc12)NC1CCCCC1 (stereo not given)	?	nt	?	35µM*
O=C(NC(=S)Nc1nc(-c2cccc3ccccc23)cs1)c1cc2ccccc2o1	7	-10%	7%	25µM*
O=C(Nc1ccc(F)cc1F)c1ccc(-n2cnnc2)cc1	nt	-11%[46 µM]	nt	nt
CCc1ccc(NC(=O)CSc2nnc(-c3cc4occc4n3C)n2-c2ccccc2C)cc1	nt	5%[46 µM]	nt	nt

Bioassay records: PubChem BioAssay, National Center for Advancing Translational Sciences (NCATS)
